# Bioassay records: PubChem BioAssay, The Scripps Research Institute Molecular Screening Center
# ssDAF12 agonist: activators of S. stercoralis DAF-12 nuclear receptor | HEK293 ssDAF-12/GRIP1 lit1-tk-luc reporter, luminescence; % of 3 µM dafachronic acid response | activation, % at 6.8 µM | 370,000 tested, 1% active;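 active = activation above the mean over all tested compounds plus 3 SD, cut at about 0.9% in these data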;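 also: 0% = DMSO-only wells and 100% = 3 µM delta7-dafachronic acid wells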
# hgDAF-12 ag: activates the H. glycines DAF-12 receptor ligand-binding domain. HEK293 GAL4-hgDAF12 UAS-luciferase reporter, agonist luminescence; normalized to butyrate control. activation, % at 6.8 µM. 370,000 tested, 1.8% active;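 active = activation above a cutoff set at the mean of all screened compounds plus 3 SD, cut at about 10% in these data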;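 also: 0% = DMSO wells and 100% = sodium butyrate wells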
# DAX1 inh-1: inhibitors of DAX1 repression of SF-1 activated StAR promoter; HEK293T StAR-luciferase reporter, SF-1/DAX-1 repression relief; AID 652010; 370,000 tested, 1.1% active; inhibition, % at 6.8 µM;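 active = inhibition above the mean over all tested compounds plus 3 SD, cut at about 3.6% in these data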;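 also: 0% = DAX-1 cells with DMSO and 100% = cells lacking DAX-1 with DMSO; higher inhibition means more luminescence from relief of DAX-1 repression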
# FXN GAA850 act: increases GAA850 frataxin promoter reporter activity | HEK293 lucGAA850 FXN promoter luciferase reporter, 24 h; percent of 10 µM SAHA response | activation, % at 6 µM | 360,000 tested, 0.56% active;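 active = activation above the average of all compounds screened plus 3 SD, cutoff fixed separately per campaign, cut at about 7.5% in these data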;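 also: 0% = DMSO wells and 100% = 10 µM SAHA wells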
# DAX1 inh-2: inhibitors of human orphan nuclear receptor DAX1 (NR0B1) | inhibition, % at 6.75 µM | 340,000 tested, 0.99% active | HEK293 Gal4-DAX1 luciferase reporter, luminescence | AID 504766;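 active = inhibition above the mean over all tested compounds plus 3 SD, cut at about 4.2% in these data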;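 also: 0% = DAX1-transfected cells with DMSO and 100% = empty-vector control cells with DMSO; inhibition shows as a rise in luminescence from relieved DAX1 repression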
# Target sequence (P51843 207-470 limits assumed): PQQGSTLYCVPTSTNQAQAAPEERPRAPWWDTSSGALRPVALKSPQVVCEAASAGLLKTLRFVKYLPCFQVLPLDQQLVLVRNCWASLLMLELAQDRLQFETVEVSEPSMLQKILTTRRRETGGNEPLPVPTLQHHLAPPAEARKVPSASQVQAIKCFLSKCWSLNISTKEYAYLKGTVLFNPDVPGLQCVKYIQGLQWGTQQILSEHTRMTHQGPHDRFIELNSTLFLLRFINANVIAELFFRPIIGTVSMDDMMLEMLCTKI
# hcDAF-12 act: H. contortus DAF-12 activation, primary screen | HEK293 hcDAF-12 lit1-tk-luc reporter, luminescence; 0% DMSO, 100% Δ7-dafachronic acid | activation, % at 6.8 µM | 370,000 tested, 1.4% active | AID 652067;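 active = activation above the mean of all tested compounds plus 3 SD, cut at about 5.5% in these data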;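 also: 100% = response to 3 µM Δ7-dafachronic acid high control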
# DAX1 conf: NR0B1 (human) inhibition, confirmation; shares compounds with DAX1 inh-1; HEK293T StAR-promoter luciferase reporter, SF-1/DAX-1 repression; inhibition, % at 6.8 µM; 2,400 tested, 87% active; AID 652134;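 active = inhibition above the average of every tested compound plus 3 SD, cut at about 3.8% in these data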;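 also: 0% = DAX-1 cells with DMSO and 100% = no DAX-1 control cells with DMSO; active compounds raise luminescence by relieving repression of the StAR reporter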
# SF1 mutant ctr: nonselective inhibitor or artifact in SF-1 mutant DAX1 counter-screen; HEK293 StAR-luciferase, SF-1 AF2 mutant, luminescence; 2,400 tested, 78% active; shares compounds with DAX1 inh-1; inhibition, % at 6.8 µM; AID 652136;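 active = inhibition above the mean of all tested compounds plus 3 SD, cut at about 3% in these data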;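 also: 0% = DAX-1 transfected cells with DMSO and 100% = cells without DAX-1 with DMSO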
# LXRb hcDAF ctr: LXR-beta agonism as hcDAF-12 counter-screen. shares compounds with hcDAF-12 act. HEK293 Gal4-LXR tk-luc reporter, luminescence, 24 h; normalized: DMSO 0%, positive control 100%. activation, % at 6.8 µM. 3,400 tested, under 10 active. AID 743027;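 active = mean percent activation of the reporter above a cutoff set as the average over tested compounds plus their standard deviation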
# Target sequence (P55055 whole entry, looked up, the tested form may be a part): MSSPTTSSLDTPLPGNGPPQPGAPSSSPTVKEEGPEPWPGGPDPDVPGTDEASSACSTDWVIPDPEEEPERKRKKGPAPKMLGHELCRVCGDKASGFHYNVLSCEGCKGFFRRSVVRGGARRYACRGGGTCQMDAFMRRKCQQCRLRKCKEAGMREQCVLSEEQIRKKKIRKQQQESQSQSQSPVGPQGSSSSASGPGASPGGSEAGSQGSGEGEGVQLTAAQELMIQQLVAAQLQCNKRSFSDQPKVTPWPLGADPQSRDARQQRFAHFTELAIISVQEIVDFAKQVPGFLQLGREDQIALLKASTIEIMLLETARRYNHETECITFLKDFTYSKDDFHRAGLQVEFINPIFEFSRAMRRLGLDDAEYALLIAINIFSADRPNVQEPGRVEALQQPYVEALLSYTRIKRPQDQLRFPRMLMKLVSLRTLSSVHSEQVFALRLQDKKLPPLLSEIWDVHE
# hcDAF12 conf: hcDAF-12 agonism, confirmation assay. shares compounds with hcDAF-12 act. HEK293 hcDAF-12 lit1-tk-luc reporter, luminescence; % of Δ7-dafachronic acid response. activation, % at 6.8 µM. 3,400 tested, 61% active. AID 743032;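 active = mean activation across triplicate tests above the threshold derived from the earlier primary screen, cut at about 5.5% in these data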;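 also: 0% = DMSO only wells and 100% = 3 µM Δ7-dafachronic acid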
# hgDAF12 conf: confirmation of H. glycines DAF-12 agonists | shares compounds with hgDAF-12 ag | HEK293 GAL4-hgDAF12 luciferase reporter, agonist mode; percent of butyrate response | activation, % at 6.8 µM | 3,300 tested, 80% active;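 active = mean activation over triplicate wells above the hit cutoff derived from the earlier primary screen, cut at about 11% in these data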;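 also: 0% = DMSO low control and 100% = 2 mM sodium butyrate high control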
# LXR ag 2: LXR-beta agonism as DAF-12 counter-screen; shares compounds with hgDAF-12 ag; HEK293 Gal4-LXR luciferase reporter, 24 h; activation, % at 6.8 µM; 3,300 tested, under 10 active; AID 743051;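 active = mean activation of the triplicate above a set limit carried over from the primary screen, none filed active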
# Active calls of the source: *; . = not tested or not shown. The list is not random: actives were taken first. Their share in the collection is about 4.5%.
SMILES,ssDAF12 agonist,hgDAF-12 ag,DAX1 inh-1,FXN GAA850 act,DAX1 inh-2,hcDAF-12 act,DAX1 conf,SF1 mutant ctr,LXRb hcDAF ctr,hcDAF12 conf,hgDAF12 conf,LXR ag 2
CCCN1C(=O)C(O)(c2c(C)[nH]c3ccccc23)c2ccccc21 (stereo not given),0,1,0,1,2,4,.,.,.,.,.,.
CCc1ccc(CNCCNC(=O)c2ccco2)cc1,0,15*,5.8*,3,0,2,4.9*,2.9*,.,.,1,0
CN(C(=O)/C=C/c1cnc2ccccc2c1)C1CCCCC1,0.9*,17*,7.8*,4,-1,8.1*,17*,9.9*,1,6.3*,15*,1
Cc1n[nH]c(=S)n1/N=C/c1ccc(OCc2ccc(Cl)cc2Cl)cc1,0,4,0,4,4,2,.,.,.,.,.,.
CC(=O)Oc1ccc(C(=O)NCCc2ccccc2)cc1,1,15*,7.2*,3,1,4,12*,5.3*,.,.,14*,1
CCOC(=O)c1c(C)[nH]c(N=Nc2ccc(C)cc2)c1C,0,15*,4.9*,5,4,3,12*,6.0*,.,.,18*,1
c1ccc(-c2nc(-c3nccc4ccccc34)oc2-c2ccccc2)cc1,3.0*,18*,4.8*,7,5.0*,15*,4.8*,2,1,5.7*,19*,1
O=C(NNc1ccccc1F)c1ccccc1,0,-2,0,1,0,-1,.,.,.,.,.,.
Cc1ccc(-n2cnc(=O)c3cccnc32)cc1,-1,1,0,2,-1,-1,.,.,.,.,.,.
OC[C@H]1O[C@@H](c2nc3ccc(-c4nc(-c5cccs5)no4)cc3[nH]2)C[C@@H]1O,1,15*,4.8*,4,.,6.1*,10*,8.7*,.,.,16*,1
O=C(C=NNc1ccccc1)c1ccccc1,1.8*,29*,7.3*,2,4.5*,12*,17*,9.1*,2,12*,24*,1
COC(=O)C[C@H]1CC[C@H]2[C@H](COc3ccc(NC(=O)c4cccs4)cc3C(=O)N2C)O1,-2,4,1,.,.,-2,.,.,.,.,.,.
Nc1c(C(=O)Nc2ccc3c(c2)OCCO3)nnn1Cc1ccc(Br)cc1,1.3*,22*,8.1*,1,2,9.4*,12*,8.6*,1,6.7*,22*,1
COc1cc2c(cc1OC)CN(C(=O)c1ccc(OC)c(S(=O)(=O)N3CCOCC3)c1)CC2,-1,2,0,0,-1,0,.,.,.,.,.,.
O=C(Nc1ccc(Cl)cn1)c1cc2ccccc2o1,2.7*,14*,4.8*,2,2,13*,14*,6.8*,1,16*,20*,1
O=C(Nc1nc2ccccc2s1)c1ccc(F)cc1,1.8*,16*,4.7*,0,2,7.8*,8.0*,4.3*,2,8.8*,20*,1
COc1ccc(/C=N\NC(=O)c2cc(O)c(O)c(O)c2)cc1CN1CCN(c2ccc(F)cc2)CC1,-1,-1,0,4,0,-1,.,.,.,.,.,.
CCn1c(=O)cc(OCC(=O)O)c2ccccc21,-1,1,-1,0,0,0,.,.,.,.,.,.
CN(C)c1ccc(CNc2nc3ccccc3n2C)cc1,-1,15*,4.8*,2,2,5,8.6*,6.9*,.,.,17*,1
O=C(N/N=C/c1c[nH]c2ccccc12)C1CC1(c1ccccc1)c1ccccc1 (stereo not given),-1,3,0,-1,0,2,.,.,.,.,.,.
O=C1c2ccccc2C2=Nc3ccccc3SC(c3cccc(F)c3)C12 (stereo not given),-1,-3,0,-9,0,-1,.,.,.,.,.,.
Cc1cc(O)c(-c2cc(C(=O)Nc3cccnc3)[nH]n2)cc1C,1,20*,4.8*,6,3,6.3*,16*,7.0*,.,.,16*,1
O=C(O)C1C2C=CC(C3CC23)C1C(=O)N1CCc2ccccc21 (stereo not given),0,-1,0,0,1,5,.,.,.,.,.,.
O=C(NC1CCCC1)C1CCN(S(=O)(=O)c2ccc3[nH]c(=O)oc3c2)CC1,-1,1,-1,.,.,1,.,.,.,.,.,.
Oc1ccc(-c2nnc(-c3ccc(O)cc3)nn2)cc1,1,15*,5.5*,3,-1,6.5*,13*,8.4*,.,.,21*,1
SMILES,ssDAF12 agonist,hgDAF-12 ag,DAX1 inh-1,FXN GAA850 act,DAX1 inh-2,hcDAF-12 act,DAX1 conf,SF1 mutant ctr,LXRb hcDAF ctr,hcDAF12 conf,hgDAF12 conf,LXR ag 2
COc1ccc(-c2noc(C3CCCN(C(=O)Nc4ccc(Cl)cc4)C3)n2)cc1 (stereo not given),-1,3,-1,.,.,0,.,.,.,.,.,.
O=C(/C=C/c1cccs1)Nc1nncs1,-1,9,1,2,2,0,.,.,.,.,.,.
CCc1ccc(NC(=O)NC2CCCCCCC2)cc1,1,17*,7.9*,4,4,4,10*,5.4*,.,.,18*,1
CCOC(=O)C1=CNS(=O)(=O)NC1c1ccc(OC(C)=O)cc1 (stereo not given),0,-1,2,1,-1,1,.,.,.,.,.,.
Cc1ccc(NC(=O)Nc2ccc3c(c2)nc(C)n3C)cc1,1,17*,6.4*,4,-1,8.7*,16*,7.2*,1,5,17*,1
Cn1c(C(=O)Nc2ccc3c(c2)OCO3)cc2sccc21,2.5*,17*,5.5*,1,4.8*,14*,11*,7.0*,1,16*,19*,1
Cn1c(=O)c2c(-c3ccccc3)n(-c3ccccc3F)cc2n(C)c1=O,-1,-4,-1,.,.,-1,.,.,.,.,.,.
Cc1cc(CNC(=O)c2cc(COc3ccc(F)c(F)c3)on2)nn1C,0,15*,6.4*,5,2,5.7*,7.4*,3.8*,.,.,14*,0
COc1ccc(OCc2cc(C(=O)N3CCN(C4CCCC4)CC3)no2)c(Cl)c1,-1,10,3,3,0,5,.,.,.,.,.,.
